Source: PubChem BioAssay AID485317 (Broad Institute, 2010)
Screen size: about 290,000 compounds; about 11,000 (3.8%) were called active. The full list was thinned out, with actives kept by preference. A number with no mark means an inactive call.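 How the source made its calls: active means mean replicate inhibition above about 79%, with every replicate also reaching it (limit read from the data); inconclusive means only one of the two criteria met; inactive means mean below limit and not every replicate reaching it.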

Biological target: FAD-linked sulfhydryl oxidase ALR (Homo sapiens) (UniProt P55789)
Sequence (P55789 whole entry, looked up): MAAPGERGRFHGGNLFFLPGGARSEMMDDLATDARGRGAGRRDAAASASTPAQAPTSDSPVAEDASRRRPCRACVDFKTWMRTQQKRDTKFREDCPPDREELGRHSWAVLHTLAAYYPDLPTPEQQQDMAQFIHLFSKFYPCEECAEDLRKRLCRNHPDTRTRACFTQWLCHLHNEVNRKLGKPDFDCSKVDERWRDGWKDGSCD
Experiment: ALR-catalysed DTT oxidation blockers – biochemical, H2O2 detection, HRP-luminol luminescence, single point, primary screen (AID 485317)
Conditions: purified ALR, hits give high values, concentration not given here

Row | SMILES | inhibition
1 | CCOc1ccc(C(C)=O)cc1COC(=O)CNC(=O)c1cccs1 | -1.95%
2 | Cn1nc(-c2ccc(Cl)cc2)c2cc(C(=O)NCc3ccco3)sc21 | 86.8% (active)
3 | CC1CCCC(NC(=O)c2cccc(N3CCCC3=O)c2)C1C (stereo not drawn) | 0.109%
4 | CN1CCN(S(=O)(=O)c2cccc(C(=O)Nc3sccc3C#N)c2)CC1 | 6.71%
5 | CCCC[C@@H]1CN=C(N)N1CCCC | 4.8%
6 | CCOC(=O)c1sc(NC(=O)CSc2n[nH]c(CC)n2)nc1C | -1.87%
7 | O=C(CSc1n[nH]c(-c2cccnc2)n1)Nc1ccc(Cl)cc1 | 5.84%
8 | Cc1ccc(S(=O)(=O)N(C)C)cc1NC(=O)COC(=O)/C=C/c1cccs1 | -0.0664%
9 | Cc1cc(N2CCN(c3ccccc3)CC2)nc(N2CCOCC2)n1 | 98.9% (active)
10 | CC(C)(C)Nc1c(N)c(=O)oc2ccccc12 | 72.1%
11 | CN(c1ccccc1)S(=O)(=O)c1ccc(C(=O)N2CCN(c3ccccc3Cl)CC2)cc1 | -8.17%
12 | COc1ccccc1C(=O)NCC(=O)NCCSc1ccc(Br)cc1 | -5.14%
13 | CCOc1cc(C(=S)N2CCOCC2)ccc1O | 2.75%
14 | CCCCN(C1CCS(=O)(=O)C1)S(=O)(=O)c1ccc(C(C)C)cc1 (stereo not drawn) | -1.06%
15 | COc1ccc(C(=O)CSc2n[nH]c(N)n2)cc1 | -11%
16 | O=C(Cc1ccccc1)Nc1ccc(NC(=O)c2cccnc2)cc1 | -3.14%
17 | O=C(NCCSc1ncc(-c2ccccc2)[nH]1)c1ccco1 | 4.62%
18 | CCOC(=O)CSC1=N/C(=C/c2ccc(-n3cncn3)cc2)C(=O)N1C(C)=O | 97.6% (active)
19 | O=C(CN1C(=O)NC2(CCCC2)C1=O)Nc1cc(C(F)(F)F)ccc1N1CCOCC1 | -1.5%
20 | CCN(CC)S(=O)(=O)c1ccc(N2CCCC2)c(NC(=O)c2ccc([N+](=O)[O-])o2)c1 | -36.7%
21 | Cc1cc(NC(=O)CCS(=O)(=O)c2ccc(F)cc2)no1 | -5.46%
22 | Cc1nc2ccc(C(=O)O)cc2[nH]1 | -25.4%
23 | COC(=O)CNS(=O)(=O)c1ccc(Cc2ccc(S(=O)(=O)NCC(=O)OC)cc2)cc1 | 99.2% (active)
24 | O=C(Nc1ccon1)c1nc[nH]c1C(=O)NCc1ccccc1 | -9.59%
25 | Cc1ccccc1NC(=O)Cc1nc(COC(=O)c2cccnc2Cl)cs1 | 31.8%

Row | SMILES | inhibition
26 | COc1cccc2c(N/N=C/c3ccco3)cc(C)nc12 | 91.2% (active)
27 | CCCc1cc(-c2n[nH]c(=S)n2Cc2ccccc2)cs1 | 49.7%
28 | CS(=O)(=O)N1CCN=C1SCc1ccc(F)cc1 | 98.4% (active)
29 | COc1ccc(NCCc2ccccn2)cc1 | 99.8% (active)
30 | O=C(/C=C(O)/C=C/c1ccc(O)cc1)/C=C/c1ccc(O)cc1 | -0.191%
31 | CCn1c(SCC(=O)Nc2ccc(Br)cc2)nc2sc3c(c2c1=O)CCN(C)C3 | 99% (active)
32 | O=C(COc1ccccc1)N1CCc2ccccc2C1 | -0.403%
33 | c1ccc2c(CCN3CCNC[C@H]3Cc3cccc4ccccc34)cccc2c1 | -14.6%
34 | O=C(OCC(=O)N1CCc2ccccc21)c1ccc([N+](=O)[O-])cc1 | -3.86%
35 | COCCn1c(C)cc(C(=O)CSc2nnc(C3CC3)n2C2CC2)c1C | 13.1%
36 | O=C(NCc1ccc2c(c1)OCO2)c1c(-c2ccsc2)sc2ccccc12 | 3.11%
37 | CC[C@@H]1Cc2cc(O)ccc2C2=C1c1ccc(O)cc1C[C@H]2CC | 97.9% (active)
38 | CC1(C)CC(=O)c2ccc(O)cc2O1 | 0.168%
39 | CCCc1ccc(C(=O)COC(=O)CN2C(=O)NC3(CCCCC3C)C2=O)cc1 (stereo not drawn) | -2.13%
40 | COc1cc(N2C(=O)CSC2=S)cc(OC)c1OC | 3.65%
41 | COc1ccc(NC(=O)CSc2nncc(=O)n2N)cc1OC | 87% (active)
42 | COc1ccc(N2CCN(C(=O)CCNC(=O)c3ccc(Br)cc3)CC2)cc1 | -0.657%
43 | COc1ccc(-c2c(C#Cc3ccccc3)c3ccccc3n2C)cc1 | -4.24%
44 | Cc1nc2cc(NC(=O)Nc3cccc(F)c3)ccc2n1C | -7.89%
45 | COc1ccc(N2CCN(C(=O)c3cccs3)CC2)cc1 | 93.9% (active)
46 | C/C=C/c1ccc(OCC(=O)NNC(=O)CN(C)S(=O)(=O)c2ccc(C)cc2)c(OC)c1 | -17.6%
47 | Cc1cc(C(=O)O)ccc1[N+](=O)[O-] | -8.6%
48 | NS(=O)(=O)c1ccc(NC(=O)COC(=O)c2c3c(nc4ccccc24)/C(=C\c2ccc4c(c2)OCO4)CCC3)cc1 | -36%
49 | CCCCOC(=O)CCCc1ccc([N+](=O)[O-])cc1[N+](=O)[O-] | -8.65%
50 | Cc1ccc(C)c(-c2nnc(NC(=O)CS(=O)(=O)c3ccccc3)o2)c1 | 1.8%

Row | SMILES | inhibition
51 | Cc1c(C(=O)Nc2cccc(S(=O)(=O)N3CCOCC3)c2)oc2ccccc12 | -6.82%
52 | CCN(CC)CCCSc1nc2ccccc2s1 | -9.41%
53 | O=C(COC(=O)c1cccnc1Cl)NC(=O)NC1CCCCC1 | -0.213%
54 | CCOC(=O)COc1ccc([N+](=O)[O-])cc1 | 3.19%
55 | Cc1ccc(S(=O)(=O)NCCC(=O)NC2CCN(Cc3ccccc3)CC2)cc1 | 6.19%
56 | O=C(OCC1O[C@@H](OC(=O)c2cc(O)c(O)c(O)c2)[C@@H](OC(=O)c2cc(O)c(O)c(O)c2)[C@@H](OC(=O)c2cc(O)c(O)c(O)c2)[C@@H]1OC(=O)c1cc(O)c(O)c(O)c1)c1cc(O)c(O)c(O)c1 (stereo partly drawn) | 98.8% (active)
57 | CCCc1nnc(SCC(=O)Nc2ccc(C(=O)OCC)cc2)o1 | 99.2% (active)
58 | O=C1COc2ccc(C(=O)CSc3ccc(Br)cc3)cc2N1 | -4.57%
59 | Cc1ccsc1/C=C1\SC(N2CCOCC2)=NC1=O | -15.8%
60 | O=C(NN1CCOCC1)c1cccc(F)c1 | -5.96%
61 | Cc1ccc(CNC(=O)c2cc(-c3ccccc3C)n(CC3CC(c4cccc([N+](=O)[O-])c4)=NO3)n2)cc1 (stereo not drawn) | -3.66%
62 | O=C(COC(=O)c1ccccn1)NNC(=O)c1ccc(Br)cc1 | -1.13%
63 | COc1ccc(-c2sc3ccc(OC)cc3c2C#Cc2ccccn2)cc1 | 0.498%
64 | CCCCOc1ccc(NC(=O)CSCC(=O)OCC)cc1 | 98.6% (active)
65 | COc1cccc(-c2ccc3c(c2)S(=O)(=O)c2cccc(C(=O)O)c2C3=O)c1OC | -0.409%
66 | Cc1cccc(NS(=O)(=O)c2ccc(C)c(C(=O)NCC(c3ccccc3)N(C)C)c2)c1 (stereo not drawn) | -16.5%
67 | Cc1cc(NC(=O)CSCc2ccccc2C)no1 | 29%
68 | Cc1ccc2nc(SCC(=O)NC3CCCC3)[nH]c2c1 | 18.7%
69 | CCOc1cc(-c2nc3cc(C)ccn3c2NCC2CCCO2)ccc1O (stereo not drawn) | 99.6% (active)
70 | CCC(=O)N1CCc2cc(S(=O)(=O)CCC(=O)N3CCN(c4ccccc4F)CC3)ccc21 | 5.15%
71 | COc1ccc(S(=O)(=O)Nc2ccc(O)c(Sc3nc4ccccc4s3)c2)cc1 | 17.5%
72 | CCN(CC(=O)NC(C)C)C(=O)c1cc(S(=O)(=O)N2CCCCC2)ccc1N1CCCCC1 | -1.75%
73 | O=C1NC(Cc2ccc(O)cc2)c2nc3ccc(Cl)cc3c(=O)n2-c2ccccc21 (stereo not drawn) | 1.75%
74 | COc1ccc(-c2csc(Cc3nc(O)cs3)n2)cc1 | 86.8% (active)
75 | Cc1nc2nc(SCC(=O)c3ccccc3)[nH]c2cc1Br | -4.01%

Row | SMILES | inhibition
76 | O=C(NNC1CC(=O)N(c2cccc(Cl)c2)C1=O)c1cccnc1 (stereo not drawn) | 11.7%
77 | O=C(CCC(=O)c1cccs1)Nc1nc2ccccc2s1 | -15.5%
78 | CN(CC(=O)Nc1ccc(F)c(F)c1F)C(=O)Cn1cnc2c1c(=O)n(C)c(=O)n2C | -6.05%
79 | Cc1cc(Cl)ccc1NNC(=O)c1snnc1C | 98.9% (active)
80 | COc1ccccc1C(=O)NCCC(=O)N(C)Cc1cccnc1 | -1.19%
81 | CSc1nnc(-c2ccncc2)n1CCCN1CCCC1=O | 98.1% (active)
82 | CCOC(=O)c1c(N)nn(C(=O)c2ccccc2)c1-c1ccccc1 | 3.16%
83 | C=CCn1c(SCC(=O)Nc2ccc(NC(C)=O)cc2)nc2sc(C)c(C)c2c1=O | -2.72%
84 | CC(=O)Nc1ccc(NC(=O)C(NS(=O)(=O)c2ccc3c(c2)OCCO3)C(C)C)cc1 (stereo not drawn) | 1.95%
85 | CCn1c(NC(=O)c2ccccc2)c(-c2cccs2)c(=O)c2ccccc21 | -3.02%
86 | O=C(NCc1ccccc1CN1CCCC1)C1CCN(S(=O)(=O)c2ccc(Cl)cc2)CC1 | 2.81%
87 | COc1cc(SC)ccc1C(=O)NNC(=O)C1COc2ccccc2O1 (stereo not drawn) | 0.292%
88 | CCCCn1c(N)c(N(CC(C)C)C(=O)CSc2ccc([N+](=O)[O-])cc2)c(=O)[nH]c1=O | -3.66%
89 | O=C1COc2ccc(C(=O)COC(=O)c3ccccc3Cl)cc2N1 | -5.15%
90 | CCN(CC)c1ccc(NC(=O)CN2CCN(c3ccccn3)CC2)cc1 | 99.3% (active)
91 | COc1cc2c(cc1/C=C1/NC(=O)N(c3ccccc3)C1=O)OCO2 | -7.41%
92 | O=C(Nc1c2c(nc3ccccc13)CCCC2)c1ccccc1Br | -5.44%
93 | COc1ccccc1C(=O)NCC(=O)OCC(=O)NNC(=O)c1ccc(Br)cc1 | 0.892%
94 | CC1CN(C(=O)COC(=O)c2cccc(NS(=O)(=O)c3ccccc3)c2)CC(C)O1 (stereo not drawn) | 2.21%
95 | COc1ccc(CNCCCO)cc1OC | 1.87%
96 | CC(C)n1ncc2c(C(=O)Nc3ccc(CC#N)cc3)cc(C3CC3)nc21 | -14.1%
97 | Cc1cccc(N2CCN(C(c3ccccc3)c3nnnn3CC3CCCO3)CC2)c1C (stereo not drawn) | -2.29%
98 | Cc1ccc(SC(CC(=O)c2ccc(C(C)(C)C)cc2)C(=O)O)cc1 (stereo not drawn) | 97.7% (active)
